Compound activity deposited in PubChem by The Scripps Research Institute Molecular Screening Center.
MITF primary – blocks human microphthalmia-associated transcription factor; O75030; 0.91% of 650,000 active; inhibition, % at 2.6 µM; AlphaScreen MITF homodimerization, bead proximity signal; in the data active = inhibition above about 50%;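 note: 0% = vehicle wells with protein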
Target sequence (O75030 whole entry, looked up): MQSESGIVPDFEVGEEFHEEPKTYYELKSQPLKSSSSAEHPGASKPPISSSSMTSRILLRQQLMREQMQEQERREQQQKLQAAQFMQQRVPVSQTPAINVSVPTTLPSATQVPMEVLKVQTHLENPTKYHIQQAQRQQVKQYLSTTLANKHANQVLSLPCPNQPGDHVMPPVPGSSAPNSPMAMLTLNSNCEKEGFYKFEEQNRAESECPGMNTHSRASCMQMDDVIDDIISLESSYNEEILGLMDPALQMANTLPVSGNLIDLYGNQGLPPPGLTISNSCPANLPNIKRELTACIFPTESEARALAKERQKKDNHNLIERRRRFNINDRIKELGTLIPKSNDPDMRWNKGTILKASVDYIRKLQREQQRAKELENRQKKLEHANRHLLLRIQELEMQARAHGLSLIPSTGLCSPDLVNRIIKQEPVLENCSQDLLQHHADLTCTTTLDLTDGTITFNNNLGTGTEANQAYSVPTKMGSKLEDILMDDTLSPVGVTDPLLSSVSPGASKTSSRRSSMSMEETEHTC
GPR151 ag – human GPR151 activation. activation, % at 11.2 µM. PathHunter beta-arrestin GPR151 cells, luminescence. Q8TDV0. AID 1508602. 1% of 650,000 active; in the data active = activation above about 4.9%;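 note: 0% = median of compound wells and 100% = cells with positive control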
FBW7 act – human FBW7 E3 ligase activation, primary screen | AlphaScreen FBW7–phospho-cyclin E peptide binding, activator screen | AID 1259310 | 0.13% of 650,000 active | normalized activity (activation), % at 26.1 µM; in the data active = normalized activity above about 1.9%;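 note: purified mutant Fbw7 with reduced substrate affinity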
TEAD-YAP block – TEAD-YAP interaction inhibition. 1.4% of 640,000 active. HEK-TIYL cells, TEAD-Gal4/YAP UAS-luciferase luminescence. inhibition, % at 9.12 µM. AID 1259422; in the data active = inhibition above about 32%;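 note: 0% = median of test compound wells and 100% = reference inhibitor wells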
GPR151 confirm – human GPR151 activation, confirmation screen | AID 1508609 | GPR151 PathHunter beta-arrestin cells, luminescence, 90 min; % of EA-reagent control over plate median | 6,700 tested, under 10 active | activation, % at 11.2 µM | shares compounds with GPR151 ag;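 active = mean percent activation across replicates above the confirmation screen cutoff of 4.91%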
GPR119 counter – activates human GPR119 in a GPR151 counter-screen; shares compounds with GPR151 ag; GPR119 PathHunter beta-arrestin cells, luminescence, 90 min; 0 = compound-well median, 100 = enzyme-acceptor control; activation, % at 11.2 µM; 0.3% of 6,700 active; AID 1508611;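 active = mean percent activation in the counterscreen above 29.09%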;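 note: counterscreen on off-target GPR119 to flag nonselective hits from the GPR151 activator screen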
* hit, by the source's call; ! = a repeat was not active. This is a sample that favours compounds with a hit; in the whole collection about 3.5% have one here.

Screening COc1cc(/C=C2/C(=O)ON=C2C)cc(Br)c1OC returned MITF primary 30, GPR151 ag -1, FBW7 act 0 and TEAD-YAP block 9.
O=C(O)CCCCNS(=O)(=O)c1ccccc1C(F)(F)F was read as MITF primary 13, GPR151 ag 9.4*, FBW7 act 1, TEAD-YAP block -13, GPR151 confirm -1 and GPR119 counter -4.
For CCN1C(=O)CC(C(=O)O)SC1=Nc1ccc(Cl)cc1 (stereo not drawn) the results were MITF primary 9, GPR151 ag 3, FBW7 act 0 and TEAD-YAP block 12.
For C[C@H](O)[C@H]1NC(=O)[C@H]2CN(C(=O)c3cccc(F)c3F)CCN2C1=O the results were MITF primary 13, GPR151 ag -1, FBW7 act 0 and TEAD-YAP block 1.
`CC(=O)Nc1ccc(-c2sc(NC(=O)C3COc4ccccc4O3)nc2-c2ccncc2)cc1` (stereo not drawn) gave MITF primary 13, GPR151 ag 0, FBW7 act 0 and TEAD-YAP block -4.
For Cc1nc2sc(C(=O)O)c(-n3cccc3)c2c(C)c1Cl the results were MITF primary 2, GPR151 ag 2, FBW7 act 0 and TEAD-YAP block 8.
For CCOC(=O)c1c(NC(=O)c2nn(C)cc2[N+](=O)[O-])sc2c1CCCC2 the results were MITF primary 17, GPR151 ag -1, FBW7 act 0 and TEAD-YAP block -1.
For C=CC[N+](C)(C)CCCNC(=O)c1c(O)c2c([nH]c1=O)CCCC2 the results were MITF primary 5, GPR151 ag 0, FBW7 act 0 and TEAD-YAP block 9.
`O=C(CCN1CCN(C2c3ccccc3-c3ccccc32)CC1)Nc1ccc(F)cc1` gave MITF primary -1, GPR151 ag 6.8*, FBW7 act 0, TEAD-YAP block -6, GPR151 confirm 0 and GPR119 counter 8.
`COc1ccc(-c2noc(N3CCCC(C(=O)NC4CCCc5ccccc54)C3)n2)cc1` (stereo not drawn) gave MITF primary -3, GPR151 ag 5.6*, FBW7 act 0, TEAD-YAP block 7, GPR151 confirm 1 and GPR119 counter -2.
`Cc1ccc(NC(=O)CSc2nc(=O)n(Cc3ccco3)c3c2CCC3)cc1F` gave MITF primary -14, GPR151 ag 6.6*, FBW7 act 0, TEAD-YAP block 2, GPR151 confirm -2 and GPR119 counter -18.
Screening Cc1nn(C)c(C)c1-c1nccc(NCc2nc3ccccc3[nH]2)n1 returned MITF primary -4, GPR151 ag 5.9*, FBW7 act 0, TEAD-YAP block -3, GPR151 confirm 0 and GPR119 counter -4.
For COc1cc(-c2nc3sc4c(c3c(=O)[nH]2)CCCC4)ccc1OCCOc1ccc(C)c(C)c1 the results were MITF primary 4, GPR151 ag 5.7*, FBW7 act 0, TEAD-YAP block 0, GPR151 confirm -1 and GPR119 counter -1.
Cc1ccc(C(=O)NNC2=NCCC2)cc1 was read as MITF primary -1, GPR151 ag 5.6*, FBW7 act 0, TEAD-YAP block -6, GPR151 confirm 0 and GPR119 counter 6.
`O=[N+]([O-])c1c(Cl)ccc2nsnc12` gave MITF primary 0, GPR151 ag 1, FBW7 act 0 and TEAD-YAP block -1.
Screening Cc1ccc2c(c1)-c1c(ssc1=S)C(C)(C)N2C(=O)c1ccccc1Cl returned MITF primary 29, GPR151 ag 6.2*, FBW7 act -1, TEAD-YAP block -4, GPR151 confirm 0 and GPR119 counter 24.
For O=C(/C=C\N1CCCCC1)c1ccc(Cl)cc1 the results were MITF primary 15, GPR151 ag 6.1*, FBW7 act 0, TEAD-YAP block -13, GPR151 confirm -2 and GPR119 counter -26.
Screening CC(C)=C/C(C)=N/Nc1ccc(S(=O)(=O)N2CCOCC2)cc1[N+](=O)[O-] returned MITF primary 7, GPR151 ag 0, FBW7 act 0 and TEAD-YAP block -2.
For O=C(COc1ccccc1)n1nc(NCc2ccccc2)nc1NCc1ccccc1 the results were MITF primary 4, GPR151 ag 8.8*, FBW7 act 0, TEAD-YAP block -3, GPR151 confirm 0 and GPR119 counter 4.
For CCOC(=O)c1c(-c2ccc(OC)c(OC)c2)csc1NC(=O)CN1CCCC1 the results were MITF primary -12, GPR151 ag 1, FBW7 act 0 and TEAD-YAP block 5.
Screening COc1ccccc1CN1CCC2(CCC(CNC(=O)c3ccn(C)n3)O2)CC1 (stereo not drawn) returned MITF primary -3, GPR151 ag 6.4*, FBW7 act 0, TEAD-YAP block 3, GPR151 confirm 0 and GPR119 counter -3.
CC(=O)Nc1ccc(S(=O)(=O)Nc2ccc(S(=O)(=O)N3CCc4ccccc43)cc2)cc1 was read as MITF primary 9, GPR151 ag 0, FBW7 act 0 and TEAD-YAP block 17.
COc1ccc(-c2cnc(NCCCn3ccnc3)nc2)cc1 was read as MITF primary 22, GPR151 ag 2, FBW7 act 0 and TEAD-YAP block 0.
Screening COc1cc(/C=N/NC(=O)Cn2nnc(-c3ccccc3)n2)cc2sc(=O)oc12 returned MITF primary 5, GPR151 ag 8.0*, FBW7 act 0, TEAD-YAP block 9, GPR151 confirm 0 and GPR119 counter 4.
For CS(=O)(=O)c1ccc2nc(NC(=O)C(F)(F)F)sc2c1 the results were MITF primary 4, GPR151 ag -1, FBW7 act 0 and TEAD-YAP block 0.
CCCCN(CCCC)c1nc(C)cc(=O)[nH]1 was read as MITF primary -5, GPR151 ag 5.1*!, FBW7 act 0, TEAD-YAP block 5, GPR151 confirm 0 and GPR119 counter -1.
`Cc1cc(C(=O)N2CCC(c3nc4ccccc4s3)CC2)nn1C` gave MITF primary 2, GPR151 ag 1, FBW7 act 0 and TEAD-YAP block -4.
`COC(=O)c1ccccc1NC(=O)CSc1nnc(-c2ccco2)o1` gave MITF primary -6, GPR151 ag 8.3*, FBW7 act 0, TEAD-YAP block -14, GPR151 confirm 1 and GPR119 counter 10.
